Among all 410,000 compounds or so, about 5,100 (1.2%) were called active. A call without a number means that no potency is given here. Inconclusive results (about 8%) are left out. For the sample, actives were picked, then their nearest neighbours and some compounds at random. Unmarked numbers belong to inactive results. Calls follow the shape of the full dose curve; tested in HEK293T cells.
Assay: High Throughput Screening for Foot and Mouth Disease Virus Antivirals; also: read-out not given here; nearly all actives have a fitted effect of over 45% in size
Conditions: FMDV antiviral cell-based qHTS; series mostly up to 57.9 µM
Potency is read from the fitted curve at half-maximal effect.

With `COc1ccc(-c2csc3nc(-c4ccccc4F)oc(=O)c23)cc1OC` as the compound, how does the Potency read?
Its Potency is 20 µM (active).

Which Potency does the source give for `O=c1c(NCc2cccs2)nccn1-c1ccccc1` here?
Its Potency is “inactive”.

With `CCCCC/C=C\C/C=C\CCCCCCCCCC(=O)O` as the compound, how does the activity change, negative = inhibition read?
Its activity change, negative = inhibition is -17.4% [at 6.7 µM].

Which Potency does the source give for `CC(C)C(=O)NC(C)c1nnc2n1CCN(Cc1cccc3ncccc13)CC2` (configuration not stated) here?
The Potency was “inactive”.

With `CN1CCN(c2ncncc2-c2ccc(C(=O)N(C)C)cc2)CC1` as the compound, how does the Potency read?
Its Potency is “inactive”.

With `O=C(NCc1ccco1)C1(c2ccc(Cl)cc2)CCCC1` as the compound, how does the Potency read?
The Potency was “inactive”.

For `COc1cccc(CNC(=O)c2ccc3c(Cl)c4c(nc3c2)CCCC4)c1`, which Potency is on record?
The Potency was “inactive”.

For `O=C(CSc1c2c(nc3ccc(Cl)cc13)CCCC2)NCc1ccco1`, which Potency is on record?
The Potency was 25.1 µM (active).

Which Potency does the source give for `CCC(=O)Nc1ccccc1-c1nc2ccccc2n(CC(=O)Nc2ccc(C)c(C)c2)c1=O` here?
Its Potency is “inactive”.

With `O=C(NCCc1ccccc1)c1ccc2c(c1)N(Cc1ccccc1)C(=O)c1ccccc1S2(=O)=O` as the compound, how does the Potency read?
Its Potency is “inactive”.

With `CCOC(=O)c1c(NC(=O)CCl)sc(C(=O)N(CC)CC)c1C` as the compound, how does the Potency read?
The Potency was 20 µM (active).

Which Potency does the source give for `COc1cccc(Cn2c(=O)c(-c3cc(F)cc(F)c3)nc3cnc(OC)nc32)c1` here?
The Potency was “inactive”.

Which Potency does the source give for `COCCn1c(=O)c(-c2cccc(F)c2)nc2cncnc21` here?
Its Potency is “inactive”.

Which Potency does the source give for `COc1ccc(CCNS(=O)(=O)c2ccc(Cl)s2)cc1OC` here?
Its Potency is “inactive”.

For `CNc1cc(-c2c(C)noc2C)ncn1`, which Potency is on record?
The Potency was “inactive”.

With `COc1cc2c(cc1OC)[C@@H]1C(=O)c3ccc(O)c(CC=C(C)C)c3OC1CO2` (some centres not stated) as the compound, how does the Potency read?
Its Potency is “inactive”.

For `O=C1CC(c2nnc(Cc3ccc(Cl)cc3)o2)CN1c1ccccc1` (configuration not stated), which Potency is on record?
Its Potency is “inactive”.

With `Cc1nnc2n1N=C(c1ccc3c(c1)NC(=O)CO3)CS2` as the compound, how does the Potency read?
Its Potency is “inactive”.

With `COc1ccc(-c2csc3ncnc(Oc4ccc5c(C)cc(=O)oc5c4)c23)cc1` as the compound, how does the Potency read?
Its Potency is “inactive”.

For `COc1ccc(OCCCn2c(C3CC(=O)N(c4ccc(F)cc4)C3)nc3ccccc32)cc1` (configuration not stated), which Potency is on record?
Its Potency is “inactive”.

With `Cc1ccc(OCCSc2nc3ccc(NC(=O)COc4ccc(C)cc4)cc3s2)cc1` as the compound, how does the Potency read?
Its Potency is “inactive”.

With `CNS(=O)(=O)c1cccc(C(=O)OCC(=O)N2c3ccccc3NC(=O)C2(C)C)c1` as the compound, how does the Potency read?
The Potency was “inactive”.

For `CN(c1ccc2nc3ccccc3c(=O)n2n1)C1CCCCC1`, which Potency is on record?
Its Potency is 20 µM (active).

For `CCn1c(SCC(=O)Nc2nc(C)cs2)nnc1C(C)NC(=O)c1ccccc1` (configuration not stated), which Potency is on record?
The Potency was “inactive”.

With `Cc1ccc(C)c(N2CCN(C(=O)CCc3c(C)nc4c(c3C)c(=O)n(C)c(=O)n4C)CC2)c1` as the compound, how does the Potency read?
The Potency was “inactive”.

For `CCN1CCc2nc3sc(C(=O)Nc4ccccc4OC(F)(F)F)c(N)c3cc2C1`, which Potency is on record?
Its Potency is “inactive”.

For `Cn1c(SCC(=O)N2CCCc3ccccc32)nc2ccccc2c1=O`, which Potency is on record?
The Potency was 12.6 µM (active).
